Our source for the Potency and outcome values is PubChem BioAssay (Tox21).

Molecules are shown by their SMILES. Records with an inconclusive call do not appear. Activity calls are given as the source filed them. Unless noted, calls come from the whole dose curve; as a rule, active = well fitted curve in the direction sought with a large enough effect in the repeat runs; inconclusive = weak or mixed curves; inactive = no such curve, though single readings can be large; an effect the other way counts as inactive or inconclusive.

Test [1] is described as follows: qHTS assay to identify aromatase inhibitors - cell viability counter screen (AID 743084).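 Note: cells stimulated with testosterone during compound exposure; nearly all actives have a fitted effect of over 55% in size.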 Note: potency is the fitted concentration of half-maximal effect. For orientation: Quantitative high-throughput screening tests each substance at several concentrations.
Test [2] has as its target Aryl hydrocarbon receptor (Homo sapiens) (UniProt P35869). In words: qHTS assay to identify small molecule that activate the aryl hydrocarbon receptor (AhR) signaling pathway (AID 743085).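 For activation: HG2L7.5c1 human HepG2 liver cells with stably integrated DRE-driven firefly reporter; series mostly up to about 70 µM.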 Note: nearly all actives have a fitted effect of over 15% in size. Note: potency is the fitted concentration of half-maximal effect. A digest of the protocol:
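24 h compound exposure, 37C, HepG2-derived HG2L7.5c1 cells with DRE-responsive luciferase. Readouts: fluorescence viability, then luminescence at room temperature after 30 min.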

Test [3] in a line: qHTS assay to identify small molecule that activate the aryl hydrocarbon receptor (AhR) signaling pathway - cell viability counter screen (AID 743086).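 Note: HepG2 liver cells carrying the AhR DRE luciferase reporter; series mostly up to about 70 µM; nearly all actives have a fitted effect of over 45% in size.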 Summed up: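 HepG2-AhR-luc (HG2L7.5c1) cells, 4000/well, treated 24 h at 37 C with compound; viability measured as CellTiter-Fluor fluorescence after 30 min in the same wells as the luciferase read.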
In test [4] the target is Peroxisome proliferator-activated receptor gamma (Homo sapiens) (UniProt P37231). In words: qHTS assay to identify small molecule agonists of the peroxisome proliferator-activated receptor gamma (PPARg) signaling pathway (AID 743094; active = well fitted activation curve with a large enough effect in the signal ratio in the repeat runs, not every such curve was filed as active; the % refers to the signal ratio). Summed up: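 Following 5 h plating at 37C, PPARg-bla HEK293H cells receive compound or DMSO for 17 h; fluorescence intensity is recorded after LiveBLAzer B/G loading for 1 h at room temperature.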

Test [5] has the same target. The test is described as follows: qHTS assay to identify small molecule antagonists of the peroxisome proliferator-activated receptor gamma (PPARg) signaling pathway (AID 743191; calls by dose curve; note: series mostly up to about 63 µM; nearly all actives have a fitted effect of over 30% in size). A digest of the protocol:
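GeneBLAzer PPARg UAS-bla HEK293H cells, 5 h post-plating, exposed to compounds 17 h at 37C. LiveBLAzer B/G FRET substrate added for 1 h at room temperature; beta-lactamase reporter read by fluorescence intensity.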

Test [6] is described as follows: qHTS assay to identify small molecule antagonists of the peroxisome proliferator-activated receptor gamma (PPARg) signaling pathway - cell viability counter screen (AID 743194). Note: nearly all actives have a fitted effect of over 55% in size. Note: potency is the fitted concentration of half-maximal effect. A digest of the protocol:
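Cytotoxicity counter screen in PPARg-bla HEK293H cells, same wells as reporter assay. Compounds plus 50 nM rosiglitazone (final) for 17 h at 37 C, then viability read by CellTiter-Glo luminescence.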

Test [7] can be described thus: qHTS assay for small molecule agonists of the antioxidant response element (ARE) signaling pathway - cell viability counter screen (AID 743203; calls by dose curve; note: nearly all actives have a fitted effect of over 55% in size). Summed up: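 Compounds in DMSO were pinned onto ARE-bla HepG2 cells plated 5 hrs earlier at 2,000 cells/well. Sixteen hours later at 37C/5% CO2, CellTiter-Glo was added and luminescence measured after 30 min at room temperature.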

Test [8] is described as follows: qHTS assay for small molecule activators of the heat shock response signaling pathway - cell viability counter screen (AID 743209). Note: nearly all actives have a fitted effect of over 50% in size. Note: potency is the fitted concentration of half-maximal effect. Summed up: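 Counter screen for cytotoxicity in HeLa HSE-bla reporter cells. Treatment was 5 h at 37 C; viability was detected by luminescent ATP assay (CellTiter-Glo) in the same wells as the beta-lactamase read.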
The nature of test [9]: qHTS assay to identify small molecule agonists of the peroxisome proliferator-activated receptor delta (PPARd) signaling pathway - cell viability counter screen (AID 743211). Note: potency is the fitted concentration of half-maximal effect; nearly all actives have a fitted effect of over 55% in size. Summed up:
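Luminescent ATP viability assay (CellTiter-Glo, 30 min RT) in UAS-bla HEK293H cells carrying the PPAR delta reporter construct, 3000 cells/well, after a 17 h compound treatment at 37 C.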

The target of test [10] is Peroxisome proliferator-activated receptor delta (Homo sapiens) (UniProt Q03181). The test is described as follows: qHTS assay to identify small molecule agonists of the peroxisome proliferator-activated receptor delta (PPARd) signaling pathway (AID 743212; calls by dose curve). A digest of the protocol:
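Quantitative high-throughput agonist screen in a HEK293H beta-lactamase reporter line under UAS control. Compounds in DMSO, at 37 C. Fluorescence read after 2 h with FRET substrate at room temperature.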

Test [11] can be described thus: qHTS assay to identify small molecule antagonists of the peroxisome proliferator-activated receptor delta (PPARd) signaling pathway - cell viability counter screen (AID 743213). Note: nearly all actives have a fitted effect of over 50% in size. Note: potency is the fitted concentration of half-maximal effect. A digest of the protocol: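 In this counter screen, HEK293H cells carrying a UAS-beta-lactamase reporter are co-treated with test compounds and 300 nM L165041 (final) for 17 h at 37 C; cell viability is quantified by CellTiter-Glo luminescence.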

For test [12], the target named is Peroxisome proliferator-activated receptor delta (Homo sapiens) (UniProt Q03181). In words: qHTS assay to identify small molecule antagonists of the peroxisome proliferator-activated receptor delta (PPARd) signaling pathway (AID 743215; active = well fitted inhibition curve with a large enough effect in the signal ratio in the repeat runs, not every such curve was filed as active; the % refers to the signal ratio;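 note: cells stimulated with agonist L165041 at 300 nM final during compound exposure; series mostly up to about 62 µM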). A digest of the protocol:
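With L165041 present at 300 nM final, compounds were incubated 17 h at 37 C on PPARd UAS-bla HEK293H cells. A FRET-based beta-lactamase substrate was then applied for 2 h at room temperature and fluorescence intensity recorded.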

Test [13] is described as follows: qHTS assay to identify small molecule agonists of the farnesoid-X-receptor (FXR) signaling pathway - cell viability counter screen (AID 743218). Note: nearly all actives have a fitted effect of over 45% in size. Note: potency is the fitted concentration of half-maximal effect. A digest of the protocol: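 After 16 h at 37 C with test compounds, FXR-bla HEK 293T cells were given LiveBLAzer B/G substrate for 2 h at RT and then CellTiter-Glo; luminescence was taken after 30 min.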
Test [14] deals with Bile acid receptor (Homo sapiens) (UniProt Q96RI1). In words: qHTS assay to identify small molecule agonists of the farnesoid-X-receptor (FXR) signaling pathway (AID 743220; active = well fitted activation curve with a large enough effect in the signal ratio in the repeat runs, not every such curve was filed as active; the % refers to the signal ratio). Summed up: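 Beta-lactamase reporter under UAS control in GeneBLAzer FXR HEK 293T cells (5000/well) measured with LiveBLAzer FRET substrate after 2 h at room temperature. Compound exposure lasted 16 h at 37C.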

A short description of test [15]: qHTS assay to identify small molecule antagonists of the farnesoid-X-receptor (FXR) signaling pathway - cell viability counter screen (AID 743221; active = well fitted cell-killing curve with a large enough effect in the repeat runs, not every such curve was filed as active; note: nearly all actives have a fitted effect of over 50% in size). A digest of the protocol: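 In GeneBLAzer FXR-UAS-bla HEK 293T cells stimulated with 50 uM chenodeoxycholic acid (final), compounds acted for 16 h at 37 C. Viability was assessed afterwards by CellTiter-Glo luminescence.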

The target in test [16] is Bile acid receptor (Homo sapiens) (UniProt Q96RI1). In words: qHTS assay to identify small molecule antagonists of the farnesoid-X-receptor (FXR) signaling pathway (AID 743217; active = well fitted inhibition curve with a large enough effect in the signal ratio in the repeat runs, not every such curve was filed as active; the % refers to the signal ratio; note: potency is the fitted concentration of half-maximal effect). A digest of the protocol:
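In this cell-based antagonist screen, inhibition of CDCA-driven (50 uM final) UAS-beta-lactamase expression in HEK 293T cells was measured by FRET fluorescence following 16 h compound exposure at 37 °C.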

Test [17] deals with Vitamin D3 receptor (Homo sapiens) (UniProt P11473). In words: qHTS assay to identify small molecule agonists of the vitamin D receptor (VDR) signaling pathway (AID 743222; calls by dose curve). A digest of the protocol: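 VDR-bla cells were seeded, left 4 h, treated with compounds in DMSO for 16 h, incubated 2 h at RT with B/G FRET substrate, and read for fluorescence.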
Test [18] shares this target. The test is described as follows: qHTS assay to identify small molecule antagonists of the vitamin D receptor (VDR) signaling pathway (AID 743223; active = well fitted inhibition curve with a large enough effect in the signal ratio in the repeat runs, not every such curve was filed as active; the % refers to the signal ratio; note: potency is the fitted concentration of half-maximal effect). Summed up: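 Agonist 1alpha,25-dihydroxyvitamin D3 (3 nM in well) was added with each compound to VDR-bla cells preincubated 4 h. Cells stood 16 h at 37C, then FRET substrate 2 h at room temperature; fluorescence intensity recorded.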

The nature of test [19]: qHTS assay for small molecule activators of the heat shock response signaling pathway (AID 743210; active = well fitted activation curve with a large enough effect in the signal ratio in the repeat runs, with a control signal flat, not every such curve was filed as active; the % refers to the signal ratio; note: potency is the fitted concentration of half-maximal effect;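 for activation: HeLa cells with beta-lactamase reporter driven by heat shock elements; series mostly up to about 63 µM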). Summed up: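 Quantitative high-throughput format using an engineered HeLa line in which heat shock response elements drive beta-lactamase; after 5 h with compound, cells received a B/G FRET substrate and fluorescence was read.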
Test [20] can be described thus: qHTS assay for small molecule agonists of the antioxidant response element (ARE) signaling pathway (AID 743202; active = well fitted activation curve with a large enough effect in the signal ratio in the repeat runs, not every such curve was filed as active; the % refers to the signal ratio; note: potency is the fitted concentration of half-maximal effect). A digest of the protocol:
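Agonist mode reporter screen: HepG2 cells with ARE-controlled beta-lactamase are incubated with test compounds for 16 h at 37 C, and beta-lactamase activity is measured as fluorescence of cleaved B/G FRET substrate.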

Sequence of Peroxisome proliferator-activated receptor gamma (Homo sapiens) (P37231 whole entry, looked up): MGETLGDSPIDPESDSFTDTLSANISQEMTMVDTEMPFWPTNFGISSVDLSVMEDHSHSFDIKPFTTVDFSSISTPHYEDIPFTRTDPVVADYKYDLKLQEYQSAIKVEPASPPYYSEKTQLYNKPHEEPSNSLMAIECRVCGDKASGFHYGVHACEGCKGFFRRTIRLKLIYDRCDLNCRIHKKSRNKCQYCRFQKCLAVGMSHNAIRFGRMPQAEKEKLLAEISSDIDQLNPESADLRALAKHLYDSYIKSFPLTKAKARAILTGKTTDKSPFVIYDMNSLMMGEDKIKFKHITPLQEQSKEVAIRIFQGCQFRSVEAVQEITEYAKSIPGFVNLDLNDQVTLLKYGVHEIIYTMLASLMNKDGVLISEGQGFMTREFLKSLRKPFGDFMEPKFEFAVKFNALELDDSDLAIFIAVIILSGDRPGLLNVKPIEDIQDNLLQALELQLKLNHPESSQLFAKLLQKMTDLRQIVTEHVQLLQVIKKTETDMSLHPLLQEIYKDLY
Sequence of Peroxisome proliferator-activated receptor delta (Homo sapiens) (Q03181 whole entry, looked up): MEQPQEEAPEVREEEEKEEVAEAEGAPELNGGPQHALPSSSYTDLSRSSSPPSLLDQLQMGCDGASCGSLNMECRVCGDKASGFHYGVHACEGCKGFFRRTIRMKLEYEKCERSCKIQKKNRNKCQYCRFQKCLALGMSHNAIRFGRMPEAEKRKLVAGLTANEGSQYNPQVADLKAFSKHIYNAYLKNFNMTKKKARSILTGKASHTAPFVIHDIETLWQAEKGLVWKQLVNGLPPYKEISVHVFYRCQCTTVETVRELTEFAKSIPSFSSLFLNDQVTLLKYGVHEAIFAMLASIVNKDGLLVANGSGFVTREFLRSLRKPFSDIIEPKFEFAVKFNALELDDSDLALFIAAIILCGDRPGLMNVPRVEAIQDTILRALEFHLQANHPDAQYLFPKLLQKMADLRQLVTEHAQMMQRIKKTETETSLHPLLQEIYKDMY
Sequence of Bile acid receptor (Homo sapiens) (Q96RI1 whole entry, looked up): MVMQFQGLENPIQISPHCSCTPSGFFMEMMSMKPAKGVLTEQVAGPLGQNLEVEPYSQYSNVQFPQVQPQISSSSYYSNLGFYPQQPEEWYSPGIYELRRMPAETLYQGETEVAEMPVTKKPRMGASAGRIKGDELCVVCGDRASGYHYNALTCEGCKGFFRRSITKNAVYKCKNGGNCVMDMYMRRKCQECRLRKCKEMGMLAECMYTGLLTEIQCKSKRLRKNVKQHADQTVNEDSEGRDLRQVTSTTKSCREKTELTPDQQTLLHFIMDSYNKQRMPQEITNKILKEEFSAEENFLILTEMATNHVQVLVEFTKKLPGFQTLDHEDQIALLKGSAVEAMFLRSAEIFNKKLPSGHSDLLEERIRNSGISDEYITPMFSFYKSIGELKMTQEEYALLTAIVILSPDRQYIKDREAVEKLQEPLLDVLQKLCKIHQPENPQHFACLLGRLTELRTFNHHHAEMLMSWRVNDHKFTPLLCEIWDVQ
Sequence of Aryl hydrocarbon receptor (Homo sapiens) (P35869 whole entry, looked up): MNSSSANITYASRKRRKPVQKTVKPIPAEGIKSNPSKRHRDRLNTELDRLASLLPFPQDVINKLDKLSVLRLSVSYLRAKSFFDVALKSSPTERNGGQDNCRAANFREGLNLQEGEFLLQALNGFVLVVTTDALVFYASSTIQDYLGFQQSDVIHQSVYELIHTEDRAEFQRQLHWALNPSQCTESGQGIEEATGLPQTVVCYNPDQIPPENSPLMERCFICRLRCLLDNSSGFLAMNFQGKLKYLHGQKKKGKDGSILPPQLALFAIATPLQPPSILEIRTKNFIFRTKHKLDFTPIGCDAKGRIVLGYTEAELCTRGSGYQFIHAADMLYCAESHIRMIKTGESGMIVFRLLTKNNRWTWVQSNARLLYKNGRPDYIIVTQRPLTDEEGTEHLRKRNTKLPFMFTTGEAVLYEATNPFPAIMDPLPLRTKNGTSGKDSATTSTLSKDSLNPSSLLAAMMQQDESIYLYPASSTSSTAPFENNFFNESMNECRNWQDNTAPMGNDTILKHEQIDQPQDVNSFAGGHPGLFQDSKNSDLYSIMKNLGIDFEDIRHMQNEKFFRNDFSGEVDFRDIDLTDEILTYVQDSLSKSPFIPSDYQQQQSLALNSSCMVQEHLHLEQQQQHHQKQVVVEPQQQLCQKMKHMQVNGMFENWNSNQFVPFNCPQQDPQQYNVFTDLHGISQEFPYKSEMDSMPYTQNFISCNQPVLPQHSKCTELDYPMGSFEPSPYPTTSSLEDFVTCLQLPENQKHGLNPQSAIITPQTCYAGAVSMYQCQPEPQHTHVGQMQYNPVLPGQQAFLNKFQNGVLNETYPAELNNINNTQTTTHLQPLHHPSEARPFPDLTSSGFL
Sequence of Vitamin D3 receptor (Homo sapiens) (P11473 whole entry, looked up): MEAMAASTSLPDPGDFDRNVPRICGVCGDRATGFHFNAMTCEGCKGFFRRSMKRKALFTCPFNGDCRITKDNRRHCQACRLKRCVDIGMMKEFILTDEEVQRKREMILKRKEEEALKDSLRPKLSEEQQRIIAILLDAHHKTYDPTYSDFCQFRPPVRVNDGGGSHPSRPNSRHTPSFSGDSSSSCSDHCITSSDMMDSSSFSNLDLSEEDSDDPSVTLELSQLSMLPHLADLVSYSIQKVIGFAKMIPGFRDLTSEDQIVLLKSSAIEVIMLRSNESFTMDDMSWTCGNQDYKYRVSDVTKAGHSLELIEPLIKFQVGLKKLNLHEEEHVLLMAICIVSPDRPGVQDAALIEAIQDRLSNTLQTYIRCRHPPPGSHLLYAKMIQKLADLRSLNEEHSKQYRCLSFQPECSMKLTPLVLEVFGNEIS

With `Clc1ccc(C(c2ccccc2Cl)C(Cl)Cl)cc1` (centres undefined), the Potency entry in test [1], in [2], in test [3], in test [4], in test [5] and in test [7] was “inactive” in each case. The Potency entry in test [8], in [11], in test [12], in [13], in test [14] and in test [15] was “inactive” each time. For the same compound, the Potency in test [6] is 54.9 µM (active); in test [9], 49 µM (active). Moreover, the result in test [10] was inactive.
Take `CCCCCCCC/C=C\CCCCCCCC(=O)NCc1ccc(O)c(OC)c1`: the Potency result in test [1], in test [2], in test [3], in test [4], in test [6] and in test [14] was “inactive” each time. Besides, the Potency entry in test [17] is “inactive”. Moreover, the Potency in test [9] was 23.7 µM (active); in test [11], 18.8 µM (active); in test [16] it was 29.8 µM (active); in test [13] it was 29.8 µM (active); in test [18], 26.8 µM (active). Further, in [10], the compound was called inactive.
In the case of `O=C(O)c1cccc(Cl)n1`, the Potency result in [1], in test [2], in test [3], in test [4], in test [6] and in test [7] was “inactive” each time. For the same compound, the Potency entry in test [13] and in [15] was “inactive” in each case. In addition, the result in [10] was inactive.
Turning to `CCCCNc1c(C(=O)OCC)c(C)nc2c1cnn2CC`, the Potency entry in test [1], in test [3], in test [4], in test [5], in [6] and in [7] was “inactive” in each case. Moreover, the Potency entry in test [8], in [19], in test [11], in test [12], in [13] and in test [15] was “inactive” each time. Moreover, in test [17], the Potency result is “inactive”. Moreover, the Potency in test [2] is 4.73 µM (active). The compound was called inactive in test [10].
With `Cc1occc1SSc1ccoc1C`, the Potency in test [1] was 43.3 µM (active); in test [19], 23.6 µM (active). Further, the Potency entry in [2], in test [3], in test [4], in test [5], in test [6] and in [7] was “inactive” throughout. Further, the Potency entry in test [11], in [16], in test [13], in test [15] and in test [18] was “inactive” each time. Further, in test [10], the result was inactive.
As to `C/C=C/C=N/NC(=O)c1ccncc1`, the Potency result in test [1], in [3], in test [4], in [5], in test [6] and in [7] was “inactive” each time. Also, the Potency result in [11], in test [13], in [15] and in [18] was “inactive” in each case. For the same compound, the Potency in test [2] was 9.44 µM (active); in test [20], 6.68 µM (active); in [8], 18.8 µM (active). The result in test [10] was inactive.
`CCC(=O)OCCc1ccccc1`: the Potency entry in [1], in [2], in test [3], in [4], in [5] and in [6] was “inactive” each time. The Potency entry in [7], in test [13], in test [14], in test [15] and in [17] was “inactive” each time.
On to `CCO[Si](CCCSSSSCCC[Si](OCC)(OCC)OCC)(OCC)OCC`, for which the Potency result in test [1], in test [2], in [3], in test [4], in test [6] and in test [20] was “inactive” in each case. Also, the Potency result in [7], in [8], in test [19], in [11], in test [13] and in test [15] was “inactive” each time. Further, in test [17], the Potency entry was “inactive”.
